# pPAFAH FP inh: pPAFAH (human) enzyme inhibition; Q13093; recombinant pPAFAH, FP-rhodamine probe fluorescence polarization; inhibition, % at 3.39 µM; hit rate 1.5% among 330,000;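 active = inhibition above the mean inhibition across the screen plus 3 SD, cut at about 25% in these data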;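 note: inhibitors block binding of the rhodamine activity-based probe so polarization drops; 0% = enzyme with DMSO and 100% = wells lacking pPAFAH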
# Target sequence (Q13093 whole entry, looked up): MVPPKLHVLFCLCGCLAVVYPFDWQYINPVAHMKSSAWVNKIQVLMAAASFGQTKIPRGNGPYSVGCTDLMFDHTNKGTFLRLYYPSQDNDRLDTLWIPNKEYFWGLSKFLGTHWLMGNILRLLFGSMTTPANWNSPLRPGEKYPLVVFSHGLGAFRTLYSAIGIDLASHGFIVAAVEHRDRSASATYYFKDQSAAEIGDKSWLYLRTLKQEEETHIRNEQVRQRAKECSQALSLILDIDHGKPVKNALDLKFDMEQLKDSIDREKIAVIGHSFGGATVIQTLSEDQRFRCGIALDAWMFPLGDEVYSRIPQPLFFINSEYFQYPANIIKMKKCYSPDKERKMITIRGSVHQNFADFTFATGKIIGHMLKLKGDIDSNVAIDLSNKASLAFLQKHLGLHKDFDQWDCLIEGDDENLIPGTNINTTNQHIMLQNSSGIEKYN
# PAFAH1B3 FP inh: PAFAH1B3 (human) inhibition; recombinant PAFAH1B3, FP-rhodamine probe, fluorescence polarization; inhibition, % at 3.39 µM; hit rate 0.28% among 340,000; AID 492972;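 active = inhibition above the screen-wide average of all tested compounds plus 3 SD, cut at about 25% in these data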;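 note: 0% = enzyme with DMSO only and 100% = wells lacking PAFAH1B3 protein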
# Target sequence (Q15102 whole entry, looked up): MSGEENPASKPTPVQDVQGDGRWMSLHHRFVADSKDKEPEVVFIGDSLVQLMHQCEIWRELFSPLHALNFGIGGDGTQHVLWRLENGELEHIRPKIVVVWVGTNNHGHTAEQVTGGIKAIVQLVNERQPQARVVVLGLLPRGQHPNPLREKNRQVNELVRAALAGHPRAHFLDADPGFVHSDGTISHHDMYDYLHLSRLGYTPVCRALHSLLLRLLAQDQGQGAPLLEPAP
# PAFAH2 inh: PAFAH2 (human) inhibition; hit rate 0.99% among 340,000; inhibition, % at 3.39 µM; Q99487; recombinant PAFAH2, FP-rhodamine activity probe, fluorescence polarization;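 active = inhibition above the mean over all tested compounds plus 3 SD, cut at about 30% in these data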;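 note: inhibitors block probe labeling of enzyme so polarization drops; 0% = enzyme with DMSO and 100% = wells lacking PAFAH2 protein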
# PME-1 primary: blocks human protein phosphatase methylesterase 1. hit rate 0.53% among 320,000. recombinant PME-1, FP-Rh probe fluorescence polarization. Q9Y570. inhibition, % at 5.9 µM;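 active = inhibition above the campaign mean of all compounds plus 3 SD, cut at about 26% in these data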;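 note: competitive labeling of PME-1 active site by serine hydrolase directed probe; 0% = PME-1 with DMSO and 100% = wells lacking PME-1 enzyme; inhibitors block probe labeling so polarization falls and inhibition rises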
# PAFAH1B2 inh: inhibitors of human PAFAH1B2; P68402; recombinant PAFAH1B2, FP-rhodamine activity probe, fluorescence polarization; hit rate 1.2% among 340,000; AID 492953; inhibition, % at 3.39 µM;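 active = inhibition above the mean of all tested compounds plus 3 SD, cut at about 24% in these data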;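 note: 0% = enzyme with DMSO and 100% = wells lacking PAFAH1B2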
# Fam108B inh: counter-screen for RBBP9 inhibitors: inhibitors of mouse Fam108B | inhibition, % at 9.51 µM | hit rate 0.33% among 300,000 | recombinant Fam108B, FP-Rh probe fluorescence polarization;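 active = inhibition above the screen mean inhibition plus 3 SD, computed separately per campaign, cut at about 18% in these data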;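 note: inhibitors lower polarization as less probe binds the enzyme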
# pPAFAH FP conf: confirmation of human plasma PAF acetylhydrolase (pPAFAH) inhibitors. shares compounds with pPAFAH FP inh. recombinant pPAFAH, FP-Rh probe fluorescence polarization. inhibition, % at 3.39 µM. hit rate 72% among 2,300;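 active = mean inhibition of the triplicate above the hit cutoff set for the earlier primary screen, cut at about 25% in these data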;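 note: 0% = enzyme with DMSO and 100% = wells lacking pPAFAH enzyme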
# PAFAH2 confirm: confirmation of human PAFAH2 inhibitors; shares compounds with PAFAH2 inh; recombinant PAFAH2, FP-rhodamine activity probe, fluorescence polarization; inhibition, % at 3.39 µM; hit rate 65% among 2,300;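 active = mean inhibition over three repeats above a set limit taken from the earlier primary screen, cut at about 30% in these data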;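 note: inhibitor blocks binding of rhodamine activity probe so polarization falls; 0% = enzyme with DMSO and 100% = wells lacking PAFAH2 protein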
# The depositor's hits bear a star; / = not tested or not shown. In the library only some 2.9% were active in any assay of this set; here they are far more common.
SMILES,pPAFAH FP inh,PAFAH1B3 FP inh,PAFAH2 inh,PME-1 primary,PAFAH1B2 inh,Fam108B inh,PAFAH2 confirm,others
O=C(Cc1ccccc1)OCC(=O)c1ccccc1,/,3,9,/,-1,/,/,
Cc1ccc(C(O)(C(=O)NNC(=O)CN2CCN(C)CC2)c2ccc(C)cc2)cc1,1,-5,-9,5,-3,-2,/,
O=C1NC(=O)N(Cc2ccco2)C(=O)/C1=C/c1ccc(-c2cccc([N+](=O)[O-])c2)o1,66*,6,37*,-2,4,16,/,pPAFAH FP conf=36*
COc1ccc(/C=C2/C(=O)N(Cc3ccco3)C(=O)N(C(C)C)C2=O)cc1,11,1,30*,0,1,0,-1,
O=c1[nH]c(=S)n(-c2ccc(Cl)cc2)c(O)c1C=Nc1ccc(N2CCOCC2)cc1,43*,5,14,2,0,-2,/,pPAFAH FP conf=20
CC1CCCN(c2ccc(C(=O)N3CCC4(CC3)OCCO4)cc2[N+](=O)[O-])C1 (stereo not given),45*,7,-1,-2,2,6,/,pPAFAH FP conf=59*
O=C(CN1CC(c2ccccc2)CC1=O)Nc1ccccc1 (stereo not given),0,1,44*,-3,-2,1,25,
CN1C(=O)C[N+]([O-])=C(c2ccccc2)c2cc(Cl)ccc21,/,7,8,/,-2,/,/,
O=C(c1cc2c(s1)-c1ccccc1OC2)N1CCC2(CC1)OCCO2,19,2,31*,0,4,3,18,
Oc1ccc(/C=N/NP(=S)(c2ccccc2)c2ccccc2)c(O)c1O,41*,8,7,28*,-3,-3,/,pPAFAH FP conf=63*
Cn1cccc1/C=C1\C(=O)NC(=O)N(Cc2ccccc2Cl)C1=O,/,3,30*,/,2,/,11,
CCOc1cccc(CNC2CN3CCC2CC3)c1 (stereo not given),-1,-1,8,3,-1,1,/,
Cc1cccc(OCCn2cccc2/C=C2/C(=O)NC(=O)N(Cc3ccco3)C2=O)c1,22,/,/,13,/,5,/,
O=P(N1CCCCCC1)(N1CCCCCC1)N1CC1,/,3,6,/,4,/,/,
O=C1NC(=O)N(c2cccc(Cl)c2)C(=O)/C1=C\c1ccc(Sc2nc3ccccc3[nH]2)o1,15,-48,-27,-74,-37,-45,/,
O=C(CNS(=O)(=O)c1ccc(Br)s1)N1CCC2(CC1)OCCO2,7,8,36*,1,11,1,18,
O=C(C1CCN(c2nc3ccc(Br)cc3s2)CC1)N1CCC2(CC1)OCCO2,36*,2,1,-8,0,-7,/,pPAFAH FP conf=26*
Cc1cccc(NC(=O)COC(=O)c2cc(C)n(C3CC3)c2C)c1,5,2,40*,1,8,/,2,
NP(=O)(OCCCCc1ccccc1)Oc1ccccc1Cl (stereo not given),70*,46*,31*,41*,99*,-3,/,pPAFAH FP conf=74*
NP(=O)(OCC(F)(F)F)Oc1cccc2ccccc12 (stereo not given),7,-3,-1,15,19,-3,/,
CC[C@H](C)/C=C(C)/C=C/C1=CC2=C(Cl)C(=O)[C@](C)(OC(C)=O)C(=O)C2=CO1,67*,7,40*,/,10,/,/,pPAFAH FP conf=87*
N#CCC(=O)NN1Cc2ccccc2C1=N,-2,0,-2,2,2,5,/,
Cn1cc(C(=O)OCC(=O)NC2CCCC2)c2ccccc21,5,0,59*,5,-2,/,37*,
CCCNS(=O)(=O)c1ccc(OCC(=O)N2CCN(Cc3ccc4c(c3)OCO4)CC2)c(C)c1,2,1,1,9,0,2,/,
COc1ccc(-c2nc3ccccc3c(=O)o2)cc1,-4,-3,78*,-2,3,-4,71*,
SMILES,pPAFAH FP inh,PAFAH1B3 FP inh,PAFAH2 inh,PME-1 primary,PAFAH1B2 inh,Fam108B inh,PAFAH2 confirm,others
Cn1cccc1/C=C1\C(=O)NC(=O)N(CCC2=CCCCC2)C1=O,/,1,26,/,4,/,/,
O=C(COc1ccccc1)Nc1ccc(Cl)cc1C(=O)c1ccccc1,5,-2,-2,-10,-1,-5,/,
Cc1cc(/C=C2/C(=O)NC(=O)N(Cc3ccco3)C2=O)c(C)n1-c1ccccc1,12,12,33*,-2,10,5,23,
O=C(c1ccc(CNS(=O)(=O)c2ccc(Br)cc2)cc1)N1CCC2(CC1)OCCO2,10,6,1,7,2,-1,/,
O=c1[nH]c(=S)n(CCC2=CCCCC2)c(O)c1C=NC1CCN(Cc2ccccc2)CC1,-5,-1,-4,-12,-5,-3,/,
CCC(C)n1c(O)c(C=NCc2cccnc2)c(=O)[nH]c1=S (stereo not given),4,5,10,5,7,0,/,
S=C=Nc1cccc(C2(N3CCCCC3)CCCCC2)c1,-1,22,3,-3,5,2,/,
Cc1ccc(S(=O)(=O)Nc2cc(C(=O)N3CCC4(CC3)OCCO4)ccc2N2CCCCC2)cc1,21,3,60*,3,7,3,49*,
COc1ccc(-n2c(-c3ccccc3[N+](=O)[O-])nc3ccccc3c2=O)cc1,/,7,-6,/,7,/,/,
O=C(Cn1ncc2c3ccccc3n(Cc3cccc(Cl)c3)c2c1=O)N1CCC2(CC1)OCCO2,40*,14,19,-10,5,3,/,pPAFAH FP conf=37*
O=C(COC(=O)Cc1ccccc1)NC12CC3CC(CC(C3)C1)C2,35*,3,55*,0,10,1,/,pPAFAH FP conf=41*
Cc1c(C(c2ccc(Cl)cc2Cl)c2c(O)c3ccccc3oc2=O)c(=O)n(-c2ccccc2)n1C (stereo not given),2,3,39*,3,3,2,33*,
O=C1NC(=O)N(Cc2ccco2)C(=O)/C1=C\c1cccn1CCOc1ccc(Cl)cc1,40*,-3,7,14,35*,3,/,pPAFAH FP conf=3
CC(=O)c1cn(Cc2ccccc2C#N)c2ccccc12,9,8,4,3,3,3,/,
COC(=O)C1=C(c2ccc(F)cc2F)C[C@@H]2CC[C@H]1N2C(=O)NC1CCCCC1,3,12,-2,-4,-2,/,/,
COC(=O)CC1=C(C(=O)OC)C2(C(=O)N(C)c3ccccc32)C(C#N)=C(N)O1 (stereo not given),1,-4,-6,1,4,-1,/,
COc1cccc(N(C(C)=O)C2=NCCCS2)c1,2,4,7,3,3,4,/,
CCN(CC)c1ccc(/C=C2/C(=O)NC(=O)N(Cc3ccco3)C2=O)cc1,10,-11,7,-6,0,0,/,
